Cruzain inh noDet – cruzain (T. cruzi) inhibition without detergent. P25779. purified cruzain, Z-FR-AMC fluorescence, no detergent. Potency, µM, actives largely listed as inhibitors. actives 2.3% (n = 200,000). AID 1476; note: nearly all actives have a fitted effect of over 40% in size
Target sequence (P25779 123-467 limits assumed): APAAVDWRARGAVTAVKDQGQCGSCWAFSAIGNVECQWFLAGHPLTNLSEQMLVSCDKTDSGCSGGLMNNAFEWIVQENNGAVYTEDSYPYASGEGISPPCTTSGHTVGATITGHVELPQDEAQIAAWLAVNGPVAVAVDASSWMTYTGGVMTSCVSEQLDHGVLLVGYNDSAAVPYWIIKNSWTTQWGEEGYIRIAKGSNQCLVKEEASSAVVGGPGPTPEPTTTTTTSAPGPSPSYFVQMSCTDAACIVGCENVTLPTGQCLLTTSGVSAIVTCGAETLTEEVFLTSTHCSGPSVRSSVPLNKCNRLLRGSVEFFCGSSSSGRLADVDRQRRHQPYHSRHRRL
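Detergent-free condition (0.00005% Triton X-100) in acetate buffer pH 5.5 with DTT. 1.5 nM enzyme and compound were pre-mixed 15 min, then 2 uM Z-FR-AMC substrate added; reaction progress from fluorescence change between first and third reads (60 s).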
Cruzain inh Det – inhibitors of Trypanosoma cruzi cruzain with detergent | P25779 | Potency, µM, most hits filed as inhibitors | purified cruzain, Z-FR-AMC fluorescence, 0.01% Triton | AID 1478 | actives 0.43% (n = 200,000); note: nearly all actives have a fitted effect of over 40% in size
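Enzyme 1.5 nM, Z-FR-AMC 2 uM, NaOAc 100 mM pH 5.5, DTT 5 mM, Triton X-100 0.01%; 15 min RT compound preincubation; kinetic ex360/em450, 60 s delta.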
Giardia FBPA inh – Giardia lamblia aldolase inhibition. purified Giardia FBPA. Potency, µM (highest dose often 59.6 µM), hits mostly inhibitors. actives 0.71% (n = 290,000); note: nearly all actives have a fitted effect of over 55% in size
Target sequence (A8B2U2 whole entry, looked up): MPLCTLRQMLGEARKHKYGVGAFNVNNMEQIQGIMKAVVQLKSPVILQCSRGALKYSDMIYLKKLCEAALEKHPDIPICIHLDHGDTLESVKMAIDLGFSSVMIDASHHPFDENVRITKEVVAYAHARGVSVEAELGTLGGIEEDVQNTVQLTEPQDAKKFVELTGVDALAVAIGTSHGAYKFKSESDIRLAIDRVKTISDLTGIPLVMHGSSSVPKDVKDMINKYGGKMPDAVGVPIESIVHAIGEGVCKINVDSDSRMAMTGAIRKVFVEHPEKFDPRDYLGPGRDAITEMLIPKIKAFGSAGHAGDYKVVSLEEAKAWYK
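40 nM FBPA preincubated 10 min at RT with compound (up to 57.5 uM final), then substrate plus GAPDH/TPI/NAD/arsenate coupling and diaphorase/resazurin added. Fluorescence read after 20 min at RT, 525/598 nm.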
A number is an active result; n = inactive; u = inconclusive; x = no result given; ! = not confirmed by another sample; [ ] = dose if it differs, or a comment. The entries come from a sample that favours hits as a whole. Calls come from the whole dose curve; as a rule, active = well fitted curve in the direction sought with a large enough effect; inconclusive = small, poorly fitted or top-dose-only effect, or another doubt; inactive = no such curve, though single readings can be large; an effect the other way counts as inactive or inconclusive.

SMILES	Cruzain inh noDet	Cruzain inh Det	Giardia FBPA inh
COc1ccc2oc(-c3ccc(C)c(NC(=O)c4ccc(N5CCCCC5)c([N+](=O)[O-])c4)c3)nc2c1	n	n	x
O=C1CCC[C@H]2OC12[C@@H](O)CCc1ccccc1 (stereo not given in full)	x	x	n[12.9 µM]
COC(=O)CN(C#N)c1nc(NCc2ccccc2)nc(OC)n1	x	x	n
CCOC(=O)c1sc(NC(=O)c2ccc(CC)s2)nc1C	15.8µM	n	n
C[C@H](NC(=O)c1ccc(Cl)c(Cl)c1)c1ccc(-c2ccccc2)cc1	n	n	x
COC(=O)C/C=C\[C@@H](C)[C@@H](CO)NS(=O)(=O)c1ccc(C)cc1	x	x	n[12.9 µM]
COc1ccc(/C=C/c2nc(C#N)c(NCCc3ccc(OC)c(OC)c3)o2)cc1OC	n	n	x
Cc1ccc(-c2nn(-c3ccccc3)cc2/C=N/NC(=O)c2ccc(Br)o2)cc1	u	n	n
Cc1ccc(N(C)C(CNS(=O)(=O)c2ccccc2)c2ccccc2)cc1 (stereo not given)	n	n	x
COC(=O)c1ccccc1NC(=O)Cn1nc(C)c2nn(-c3ccc(Cl)cc3)c(C)c2c1=O	n	n	x
COc1ccc(-n2nc(C(=O)c3cccs3)cc(-c3nc4ccccc4[nH]3)c2=N)cc1	n	n	n
CC1CCCN(CCC(=O)c2ccc(Br)cc2)C1 (stereo not given)	5µM	u	n
CC(C)(C)c1ccc(C(=O)Nc2nonc2-c2nc3ccccc3[nH]2)cc1	3.2µM	n	n
CC(=O)Nc1ccc(-c2csc(NC(=O)CCCc3cccs3)n2)cc1	10µM	n	n
CC[C@H](C)[C@H](NC(=O)[C@H](Cc1cnc[nH]1)NC(=O)[C@@H](NC(=O)[C@H](CCCNC(=N)N)NC(=O)[C@H](CCCCN)NC(=O)[C@H](CCCNC(=N)N)NC(=O)[C@H](CCCCN)NC(=O)[C@@H](N)CC(N)=O)[C@@H](C)CC)C(=O)NCC(=O)N1CCC[C@H]1C(=O)NCC(=O)N[C@@H](CCCNC(=N)N)C(=O)N[C@@H](C)C(=O)N[C@@H](Cc1ccccc1)C(=O)N[C@@H](Cc1ccc(O)cc1)C(=O)N[C@H](C(=O)N[C@H](C(=O)N[C@@H](CCCCN)C(=O)N[C@@H](CC(N)=O)C(=O)N[C@H](C(=O)N[C@H](C(=O)NCC(=O)N[C@H](C(=O)N[C@H](C(=O)N[C@@H](CS)C(=O)O)[C@@H](C)CC)[C@@H](C)O)[C@@H](C)CC)[C@@H](C)CC)[C@@H](C)O)[C@@H](C)O	x	x	n
O=C1c2ccccc2C(O)N1c1ccc(Cl)cc1 (stereo not given)	n	n	n
Cc1cc(C(=O)CSc2nnnn2C)c(C)n1CCc1ccc(F)cc1	25µM	n	n
CCCCS(=O)(=O)Nc1ccc(C)cn1	n	n	7.9µM
CO[C@H]1COC(=O)C/C=C\[C@@H](C)COC(=O)[C@@H](CCSC)NC(=O)C/C=C\[C@@H]1C	x	x	n[12.9 µM]
COc1ccccc1OCCCSc1nc(-c2ccc(C(C)(C)C)cc2)nc2cc(=O)[nH]n12	n	n	x
O=C(COC(=O)/C=C/c1cccc(C(F)(F)F)c1)NC(c1ccccc1)c1ccccc1	16µM	n	n
CN1CCN(c2ccc3nc(-c4ccc5nc(-c6ccc(O)cc6)[nH]c5c4)[nH]c3c2)CC1	n	n	x
N#C[C@@H](N=Nc1ccccc1C(=O)O)C(N)=O	n	n	x
Cc1ccc(/C=C(\C#N)C(=O)Nc2ccc(Br)cc2)o1	n	n	x
O=[N+]([O-])c1ccc(O)c(N=Cc2sc3ccccc3c2O)c1	13µM	n	u
SMILES	Cruzain inh noDet	Cruzain inh Det	Giardia FBPA inh
CCCCC(CC)COCC1CO1 (stereo not given)	n	n	x
Cc1ccc(NC(=O)CSc2nn(-c3ccc(Cl)cc3)c(=S)s2)cc1S(=O)(=O)N(C)C	u	n	n
Cn1ccnc1SCC(=O)Nc1cc(Cl)ccc1Cl	n	n	x
Cc1nc(CNS(=O)(=O)c2ccc3ccccc3c2)cs1	n	n	n
O=C(NC(=S)Nc1ccc2c(c1)C(=O)c1ccccc1C2=O)c1ccc(F)cc1	4µM	n	n
O=C(Nc1ccccc1)C1CCN(S(=O)(=O)c2ccc3[nH]c4c(c3c2)CCCCC4)CC1	16µM	n	x
Brc1cc2c(cc1C1Nc3ccccc3C3C=CCC31)OCO2 (stereo not given)	u	n	n
FC(F)(F)c1cnc(-c2cnc3c(-c4ccc(Cl)cc4)cnn3c2)c(Cl)c1	10µM	n	n
CC(=O)[C@@H](C)CCO[C@@]1(C)OCC[C@@H]1C	n	n	x
Oc1c(C(c2ccccc2F)N2CCC3(CC2)OCCO3)sc2nc(-c3ccco3)nn12 (stereo not given)	n	n	x
CCCCCCN(C(=O)CCCCCN1C(=O)NC(c2ccc(-c3ccccc3)cc2)C(C(=O)OCc2ccccc2)=C1C)C(C(=O)NCCCC)c1ccc(O)cc1 (stereo not given)	6.3µM	n	n
COc1ccc(C2CC(=O)Oc3c(C(CCN4CCOCC4)c4ccc5c(c4)OCO5)c(OC)cc(OC)c32)cc1 (stereo not given)	x	x	n
O=C(N/N=C/c1ccccc1)c1ccc(CN2C(=O)c3cccc4cccc2c34)cc1	n	n	n
COC(=O)C1=C(C)NC(C)=C(C(=O)OC)C1c1ccccc1[N+](=O)[O-]	n	n	7.9µM!
O=c1oc2cc(OCc3c(F)cccc3Cl)ccc2cc1-c1ccccn1	n	n	n
Cc1cc(C)cc(NC(=O)C(=O)NCC(c2ccc3c(c2)OCO3)N2CCN(C)CC2)c1 (stereo not given)	n	n	x
FC(F)(F)c1cc(-c2ccccc2)nc(NC2CCCC2)n1	n	n	n
Cc1nn(-c2ccccc2)c(N2CCCC2)c1/C=N/NC(=O)c1cc(-c2cccs2)nc2ccccc12	10µM	n	n
C(=C\c1ccccc1)/C=N/Nc1nc2ccccc2s1	u	n	n
CC(=O)C1=C(c2ccc(Br)cc2)C(=O)c2ccccc2C1=O	n	n	0.28µM
NS(=O)(=O)c1ccc(N/N=C/c2cn(-c3ccccc3)nc2-c2cccs2)c([N+](=O)[O-])c1	x	x	n
Cc1cccc(C)c1Nc1nnc(SCC(=O)Nc2cc(S(=O)(=O)N3CCCCC3)ccc2Cl)s1	13µM	n	n
Cc1cc(C)c(Cn2c3ccccc3c3cnn(CC(=O)NCC(C)c4ccccc4)c(=O)c32)c(C)c1 (stereo not given)	n	n	x
O=C(COC(=O)/C=C/c1cccc(C(F)(F)F)c1)Nc1cccc2ccccc12	u	n	n
FC(F)(F)c1ccc(C2[C@H]3CN(Cc4ccc(-c5ccccc5)cc4)[C@H](c4ccccc4)C34CC2(c2ccccc2)C4)cc1 (stereo not given in full)	13µM	n	n
SMILES	Cruzain inh noDet	Cruzain inh Det	Giardia FBPA inh
COc1ccc(-c2cn3cccnc3n2)cc1NC(=O)COc1ccccc1	u	n	x
O=C(COc1ccc([N+](=O)[O-])cc1)N1CCC(c2nc3ccccc3s2)CC1	n	n	x
CC(=O)c1sc(Nc2nc3cc4c(cc3s2)OCO4)nc1C	x	x	n
CCOc1ccc(N=C2NC(=O)S/C2=C\c2ccc(Cl)cc2)cc1	4µM	n	n
COc1ccc(NC(=O)CS(=O)(=O)c2ccc(F)cc2)cc1	x	x	n
C[N+](C)(C)C(C1=CCCC1=O)c1ccccc1 (stereo not given)	n	n	x
CCCCC(=O)N1C/C=C\C(c2ccc(OC)cc2)N(Cc2ccc(F)cc2)C(=O)C1C (stereo not given)	x	x	n
CC(=O)O/C(=C1/C[C@H]2[C@@H]3CC=C4C[C@@H](OC(C)=O)CC[C@]4(C)[C@@H]3CC[C@]2(C)C1=O)C(F)(F)F	n	n	x
CCCC(=O)OCCNc1cc(SCc2ccco2)c2nonc2c1[N+](=O)[O-]	n	25µM	n
COc1cc(OC)cc(C2=Nn3c(nnc3-c3ccccc3OC)SC2)c1	x	x	n
CCN(CC)c1nc2c(S(=O)(=O)c3cccc(Cl)c3)nnn2c2ccsc12	n	n	x
COC(=O)c1ccc(NC(=S)NC(=O)c2cc(-c3ccccc3)nc3ccccc23)cc1	10µM	n	n
O=c1[nH]c(SCc2c(Cl)c(Cl)c(Cl)c(Cl)c2Cl)nc(=S)[nH]1	n	n	x
